Values joined by “and” are separate entries in the source; they are usually repeats but may differ in a detail not shown here. Identical values can stand only once. This is part of a sample that, as a whole, favours compounds with a hit. Of some 79,000 tested, about 15% had one in any assay. Some structures have more than one record in an assay (separate samples or runs), and their calls can disagree. Active and inactive are the calls of the source. Rule as the data show it: active = growth inhibition above about 70%; inactive = the rest.

Test [1] in a line: NCI Yeast Anticancer Drug Screen. Data for the rad50 strain (AID 155).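 Also: 0% = growth of vehicle-only cultures of the same strain.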 To be noted: S. cerevisiae rad50 strain growth inhibition, stronger effect = higher value. In short, it runs like this: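 Readout: growth inhibition relative to vehicle-treated cultures. Compound exposure was carried out in a genetically defined yeast strain deficient in DNA damage repair.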
Test [2] can be described thus: NCI Yeast Anticancer Drug Screen. Data for the mec2-1 strain (AID 157). To be noted: S. cerevisiae mec2-1 strain, stronger effect = higher value. In short, it runs like this:
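Strain: mec2-1 (DNA repair/cell cycle alteration). Compound exposure, then growth measured; inhibition expressed relative to vehicle.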

A short description of test [3]: NCI Yeast Anticancer Drug Screen. Data for the sgs1 mgt1 strain (AID 161).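 Also: 0% = growth of cultures given vehicle only.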 The note with it: S. cerevisiae sgs1 mgt1 strain, stronger effect = higher value. A digest of the protocol:
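Inhibition of yeast growth, normalised to vehicle-treated controls, is reported for a strain bearing genetic alterations in DNA damage repair.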

Test [4] is described as follows: NCI Yeast Anticancer Drug Screen. Data for the cln2 rad14 strain (AID 165).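 Also: 0% = growth equal to vehicle treated cultures.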 To be noted: S. cerevisiae cln2 rad14 strain, stronger effect = higher value. In short, it runs like this: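 Compounds are applied to the cln2 rad14 yeast strain, and growth is then compared with that of vehicle-treated cultures to give inhibition.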
Test [5] in a line: NCI Yeast Anticancer Drug Screen. Data for the bub3 strain (AID 167). To be noted: S. cerevisiae bub3 mutant strain, stronger effect = higher value. A digest of the protocol:
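Readout: yeast growth inhibition, expressed relative to vehicle-only wells. The test organism is a mutant strain from a panel with lesions in DNA repair or checkpoint genes.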

Test [6] is described as follows: NCI Yeast Anticancer Drug Screen. Data for the mlh1 rad18 strain (AID 175). The note with it: S. cerevisiae mlh1 rad18 strain growth inhibition, stronger effect = higher value. In short, it runs like this:
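Read-out is yeast growth inhibition, calculated against vehicle-only controls. The compound was applied to a strain engineered with DNA damage repair alterations.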

The mark [7] stands for this setting: at 5.0 µM (retest, dose inferred, filed as 0.5).
Where [8] appears, read: at 50.0 µM (retest, dose inferred, filed as 5.0).

As for `[I][Hg][CH2]C1COCC([CH2][Hg][I])O1` (stereo unspecified), the growth inhibition in test [1] (setting [7]) was 0% (inactive); in test [1] (setting [8]), 5% (inactive); in test [1] (at 50.0 µM), 98.7% (active); in test [2] (setting [7]), 4% (inactive); in test [2] (setting [8]), 6% (inactive); in test [2] (at 50.0 µM), 99.5% (active). Moreover, the growth inhibition is 0% (inactive) in test [3] (setting [7]); 9% (inactive) in test [3] (setting [8]); 99.2% (active) in test [3] (at 50.0 µM); -1% (inactive) in test [4] (setting [7]); 7% (inactive) in test [4] (setting [8]); 98.2% (active) in test [4] (at 50.0 µM). The growth inhibition in test [5] (setting [7]) was 5% (inactive); in test [5] (setting [8]) it was -8% (inactive); in test [5] (at 50.0 µM) it was 99.5% (active); in test [6] (setting [7]), 0% (inactive); in test [6] (setting [8]) it was 7% (inactive); in test [6] (at 50.0 µM) it was 99.2% (active).
For `Oc1ccc2ccccc2c1O`, the growth inhibition in test [1] (setting [7]) was 13% (inactive); in test [1] (setting [8]), 81% (active); in test [1] (at 50.0 µM), 66.4% (inactive); in test [2] (setting [7]), 3% (inactive); in test [2] (setting [8]) it was 59% (inactive); in test [2] (at 50.0 µM), 50.9% (inactive). Moreover, the growth inhibition is 7% (inactive) in test [3] (setting [7]); 84% (active) in test [3] (setting [8]); 57.3% (inactive) in test [3] (at 50.0 µM); -5% (inactive) in test [4] (setting [7]); 30% (inactive) in test [4] (setting [8]); 34% (inactive) in test [4] (at 50.0 µM). For the same compound, the growth inhibition was 32% (inactive) in test [5] (setting [7]); 90% (active) in test [5] (setting [8]); 70% (active) in test [5] (at 50.0 µM); 20% (inactive) in test [6] (setting [7]); 92% (active) in test [6] (setting [8]); 86.2% (active) in test [6] (at 50.0 µM).
In the case of `CC(=O)O[C@H]1CC[C@H]2[C@@H]3CC[C@H]4CC(=O)CC[C@@H]4[C@H]3CC[C@]12C`, the growth inhibition was -2% (inactive) in test [1] (setting [7]); -19% (inactive) in test [1] (setting [8]); 11% (inactive) in test [1] (at 50.0 µM); -2% (inactive) in test [2] (setting [7]); -9% (inactive) in test [2] (setting [8]); 10.8% (inactive) in test [2] (at 50.0 µM). For the same compound, the growth inhibition is -2% (inactive) in test [3] (setting [7]); -10% (inactive) in test [3] (setting [8]); 88.6% (active) in test [3] (at 50.0 µM); -14% (inactive) in test [4] (setting [7]); -6% (inactive) in test [4] (setting [8]); 1.15% (inactive) in test [4] (at 50.0 µM). Besides, the values for the growth inhibition in test [6] (setting [7]), in test [6] (setting [8]) and in test [6] (at 50.0 µM) were -1% (inactive), -7% (inactive) and -1.35% (inactive), respectively.
As to `CC12CCC(C)(c3cc(O)c(O)cc31)c1cc(O)c(O)cc12`, the growth inhibition is -4% (inactive) in test [1] (setting [7]); 4% (inactive) in test [1] (setting [8]); 52.3% (inactive) in test [1] (at 50.0 µM); -1% (inactive) in test [2] (setting [7]); -1% (inactive) in test [2] (setting [8]); 31.4% (inactive) in test [2] (at 50.0 µM). Also, the growth inhibition in test [3] (setting [7]) is -1% (inactive); in test [3] (setting [8]), 4% (inactive); in test [3] (at 50.0 µM), 37% (inactive); in test [4] (setting [7]), 2% (inactive); in test [4] (setting [8]), 19% (inactive); in test [4] (at 50.0 µM), 57.5% (inactive). In addition, the growth inhibition was 4% (inactive) in test [5] (setting [7]); 33% (inactive) in test [5] (setting [8]); 43.9% (inactive) in test [5] (at 50.0 µM); -1% (inactive) in test [6] (setting [7]); 22% (inactive) in test [6] (setting [8]); 70.1% (active) in test [6] (at 50.0 µM).
Take `CCC1CC2CCC(O2)C(C)C(=O)OC(C)CC2CCC(O2)C(C)C(=O)OC(CC)CC2CCC(O2)C(C)C(=O)OC(C)CC2CCC(O2)C(C)C(=O)O1` (stereo unspecified): the growth inhibition in test [1] (setting [7]) was -7% (inactive); in test [1] (setting [8]), 71% (active); in test [1] (at 50.0 µM) it was 82.3% (active); in test [2] (setting [7]) it was 23% (inactive); in test [2] (setting [8]), 88% (active); in test [2] (at 50.0 µM), 84.5% (active). Further, the growth inhibition was -1% (inactive) in test [3] (setting [7]); 74% (active) in test [3] (setting [8]); 80.7% (active) in test [3] (at 50.0 µM); 25% (inactive) in test [4] (setting [7]); 79% (active) in test [4] (setting [8]); 66.2% (inactive) in test [4] (at 50.0 µM). Besides, the growth inhibition in test [5] (setting [7]) is -4% (inactive); in test [5] (setting [8]), 79% (active); in test [5] (at 50.0 µM), 79.2% (active); in test [6] (setting [7]), -15% (inactive); in test [6] (setting [8]) it was 85% (active); in test [6] (at 50.0 µM), 73.2% (active).
Turning to `CC#N.FC(F)(F)C#CC(F)(F)F.FC(F)(F)C#CC(F)(F)F.FC(F)(F)C#CC(F)(F)F.[W]`, the growth inhibition in test [1] (setting [7]) was 90% (active); in test [1] (setting [8]) it was 99% (active); in test [1] (at 50.0 µM), 99.4% (active); in test [2] (setting [7]), 83% (active); in test [2] (setting [8]), 99% (active); in test [2] (at 50.0 µM), 99.5% (active). Moreover, the growth inhibition in test [3] (setting [7]) was 90% (active); in test [3] (setting [8]) it was 99% (active); in test [3] (at 50.0 µM) it was 99.7% (active); in test [4] (setting [7]), 85% (active); in test [4] (setting [8]), 99% (active); in test [4] (at 50.0 µM), 99.2% (active). The growth inhibition in test [5] (setting [7]) is 94% (active); in test [5] (setting [8]), 99% (active); in test [5] (at 50.0 µM), 99.6% (active); in test [6] (setting [7]), 95% (active); in test [6] (setting [8]) it was 99% (active); in test [6] (at 50.0 µM), 99.3% (active).
For `CN(C)CCN(C)P12(Oc3ccccc3O1)Oc1c(Cl)c(Cl)c(Cl)c(Cl)c1O2`, the growth inhibition was -8% (inactive) in test [1] (setting [7]); 6% (inactive) in test [1] (setting [8]); 99% (active) in test [1] (at 50.0 µM); 9% (inactive) in test [2] (setting [7]); 14% (inactive) in test [2] (setting [8]); 99.2% (active) in test [2] (at 50.0 µM). The growth inhibition in test [3] (setting [7]) is -10% (inactive); in test [3] (setting [8]) it was 9% (inactive); in test [3] (at 50.0 µM), 99% (active); in test [4] (setting [7]), -19% (inactive); in test [4] (setting [8]), 22% (inactive); in test [4] (at 50.0 µM), 99.1% (active). In addition, the growth inhibition in test [6] (setting [7]) is 0% (inactive); in test [6] (setting [8]) it was 16% (inactive); in test [6] (at 50.0 µM) it was 97.6% (active).
Take `N=C(N)c1ccccc1`: the growth inhibition in test [1] (setting [7]) was 12% (inactive); in test [1] (setting [8]), 79% (active); in test [1] (at 50.0 µM), -2.25% (inactive) and 80.2% (active); in test [2] (setting [7]), -1% (inactive); in test [2] (setting [8]) it was 20% (inactive); in test [2] (at 50.0 µM) it was 5.4% (inactive) and 2.1% (inactive). The growth inhibition in test [3] (setting [7]) is 2% (inactive); in test [3] (setting [8]) it was 23% (inactive); in test [3] (at 50.0 µM), -1.6% (inactive) and 17.9% (inactive); in test [4] (setting [7]) it was 6% (inactive); in test [4] (setting [8]), 13% (inactive); in test [4] (at 50.0 µM), -0.6% (inactive) and 49.5% (inactive). In addition, the growth inhibition is -2% (inactive) in test [5] (setting [7]); 8% (inactive) in test [5] (setting [8]); 6.9% (inactive) and 25.4% (inactive) in test [5] (at 50.0 µM); -2% (inactive) in test [6] (setting [7]); 22% (inactive) in test [6] (setting [8]); -14.5% (inactive) and 46.6% (inactive) in test [6] (at 50.0 µM).
As for `NC1=C(c2nc(-c3ccccc3)cs2)C(c2ccc(Br)cc2)c2c(c3ccccc3oc2=O)O1` (stereo unspecified), the growth inhibition is 5% (inactive) in test [1] (setting [7]); 99% (active) in test [1] (setting [8]); 0.8% (inactive) in test [1] (at 50.0 µM); 6% (inactive) in test [2] (setting [7]); 100% (active) in test [2] (setting [8]); 29.2% (inactive) in test [2] (at 50.0 µM). Further, the growth inhibition in test [3] (setting [7]) is 7% (inactive); in test [3] (setting [8]), 99% (active); in test [3] (at 50.0 µM), 17.2% (inactive); in test [4] (setting [7]), 3% (inactive); in test [4] (setting [8]), 99% (active); in test [4] (at 50.0 µM) it was 42.4% (inactive). For the same compound, the growth inhibition in test [5] (setting [7]) is 4% (inactive); in test [5] (setting [8]) it was 99% (active); in test [5] (at 50.0 µM), 28.8% (inactive); in test [6] (setting [7]) it was 6% (inactive); in test [6] (setting [8]), 99% (active); in test [6] (at 50.0 µM), 46.1% (inactive).

The values are drawn from PubChem BioAssay (NCI).
